Bioassay records from PubChem.
Sampled rows, rich in hits. Any-hit rate of the full collection: about 10%.
ALDH1A1 inh: qHTS Assay for Inhibitors of Aldehyde Dehydrogenase 1 (ALDH1A1); Aldehyde dehydrogenase 1A1 (Homo sapiens), P00352; 220,000 tested, 7.3% active; Purified ALDH1A1, NADH fluorescence, propionaldehyde substrate; Potency, µM (series often up to 75.3 µM), hits mostly inhibitors; AID 1030, 2008
LMNA splice mod: qHTS Assay for Modulators of Lamin A Splicing | HeLa LMNA splicing GFP/RFP minigene ratio, 48 h | Potency, µM (top dose mostly 46.1 µM), most hits filed as inhibitors | 200,000 tested, 0.01% active | AID 1487, 2009; active = well fitted inhibition curve with a large enough effect in the signal ratio, with a control signal flat, not every such curve was filed as active; inconclusive = small, poorly fitted or top-dose-only effect, or effect the other way, or a change in a side signal; the % refers to the signal ratio
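Read-out is the ratio of GFP to DsRed2 object intensity, acquired by 488 nm laser-scanning cytometry on HeLa lamin A-EGFP minigene reporter cells. Compound incubation 48 hrs at 37 °C in Opti-MEM with 2% FBS; DMSO 0.5% final.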
HPGD inh: qHTS Assay for Inhibitors of HPGD (15-Hydroxyprostaglandin Dehydrogenase); Potency, µM, usual class: inhibitors; 15-hydroxyprostaglandin dehydrogenase [NAD(+)] (Homo sapiens), P15428; purified HPGD, NADH fluorescence kinetic, PGE2 substrate; 150,000 tested, 4.3% active
Target sequence (P15428 whole entry, looked up): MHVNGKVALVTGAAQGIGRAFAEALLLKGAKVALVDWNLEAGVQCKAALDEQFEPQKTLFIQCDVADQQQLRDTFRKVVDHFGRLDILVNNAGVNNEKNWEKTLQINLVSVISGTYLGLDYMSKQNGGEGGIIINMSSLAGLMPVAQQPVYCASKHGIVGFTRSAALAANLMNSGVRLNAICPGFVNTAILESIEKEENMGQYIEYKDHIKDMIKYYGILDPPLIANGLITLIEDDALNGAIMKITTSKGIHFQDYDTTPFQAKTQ
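20 nM HPGD preincubated 15 min at room temperature with compound in 50 mM Tris-HCl pH 8, 0.01% Tween 20. Started with 1 mM NAD+ and 30 uM prostaglandin E2; NADH fluorescence (360/450 nm) read 5 times over 30-s intervals, last minus first.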
PNC assembly inh: High Content Assay for Compounds that inhibit the Assembly of the Perinucleolar Compartment; PC3M PTB-GFP, PNC prevalence imaging, 16 h; active compounds read low; activity change (PNC), negative = inhibition, % at 10 µM; 140,000 tested, 3.1% active; AID 2417, 2010;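 active = readout at or below -70, meaning at least 70% loss of cells showing the perinucleolar compartment, a nuclear body marking cancer cells; inconclusive = readout between -30 and a set limit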
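PC3M cells stably expressing PTB-GFP, 750–1000 cells/well, treated 16 h at 37 °C with compound (23 nl of library stock), in duplicate. After paraformaldehyde fixation and Hoechst stain, imaged at 20x; PNC prevalence scored by image analysis.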
Luc counter: Counterscreen for Luciferase (Kinase-Glo TM) Inhibition; Luciferin 4-monooxygenase (Photuris pensylvanica), Q27757; Kinase-Glo luciferase, ATP luminescence, 8 min; Potency, µM (titrated, usually from 38.3 µM), most hits filed as inhibitors; 200,000 tested, 0.28% active; AID 1379, 2008; active = well fitted inhibition curve with a large enough effect; inconclusive = small, poorly fitted or top-dose-only effect; note: nearly all actives have a fitted effect of over 60% in size
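Compounds were added to a substrate mix at pH 7.2 (50 mM imidazole, 10 uM ATP, within the enzyme's linear range), followed by Kinase-Glo detection reagent; luminescence was measured after 8 minutes at ambient temperature.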
IMPase cell inh: qHTS Assay for Identifying the Cell-Membrane Permeable IMPase Inhibitors; CHO-M1 cells, IP1 accumulation, HTRF TR-FRET ratio; AID 901, 2007; 120,000 tested, under 10 active; inhibition (IP1 accumulation), % at 46.1 µM; active = well fitted curve in the direction sought with a large enough effect in the signal ratio, not every such curve was filed as active; inconclusive = small, poorly fitted or top-dose-only effect, or a change in a side signal; inactive = no such curve, though single readings can be large or run the other way; the % refers to the signal ratio;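 note: cells stimulated with carbachol in lithium chloride buffer; higher means more IMPase inhibition seen as more IP1 and lower FRET ratio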
Target sequence (P97697 whole entry, looked up): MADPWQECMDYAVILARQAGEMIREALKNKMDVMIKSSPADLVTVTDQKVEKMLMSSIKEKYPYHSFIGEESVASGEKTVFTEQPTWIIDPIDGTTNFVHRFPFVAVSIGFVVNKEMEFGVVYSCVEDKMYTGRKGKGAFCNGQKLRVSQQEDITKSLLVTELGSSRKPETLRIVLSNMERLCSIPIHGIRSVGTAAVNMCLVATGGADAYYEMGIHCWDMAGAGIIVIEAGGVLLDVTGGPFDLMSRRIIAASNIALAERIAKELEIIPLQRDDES
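In this qHTS, compounds (final up to 46 uM) act on CHO-M1 cells that are then activated through the M1 receptor with carbachol, in pH 7.4 buffer containing 50 mM LiCl, for 30 min. IP1 accumulation is quantified by the IP-One immunoassay.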
Numbers stand for hits; – = inactive; ? = inconclusive; · = no result shown; [ ] = dose if it differs, or a comment. Unless noted, calls come from the whole dose curve; as a rule, active = well fitted inhibition curve with a large enough effect (not every such curve was filed as active); inconclusive = small, poorly fitted or top-dose-only effect, or another doubt; inactive = no such curve, though single readings can be large or run the other way.

SMILES	ALDH1A1 inh	LMNA splice mod	HPGD inh	PNC assembly inh	Luc counter	IMPase cell inh
COCCn1c(=O)cnc2cnc(N3CCNCC3)nc21	?	·	?	·	–	·
CSc1nsc(/C=C/Nc2ccc(F)cc2F)c1C#N	8.9µM	?	·	·	–	·
C/C(=N/NC(=O)c1cc(O)c(O)c(O)c1)c1ccc([N+](=O)[O-])cc1	25.1µM	·	·	·	–	·
CCN(CC)C(=O)c1ccc(Nc2nnc(C)c3ccccc23)cc1	4µM	–	2.2µM	–	11µM	?
COc1ccc(C2CC(=O)N(CC(=O)NCC3CCCO3)c3ccccc3S2)cc1 (stereo not given)	–	·	·	·	–	·
COc1ccc2c(c1)C(c1cc(OC)c(OC)c(OC)c1)CC(=O)O2 (stereo not given)	–	·	–	·	–	·
O=c1c(Cl)c(N2CCN(c3ccc(F)cc3)CC2)cnn1C12CC3CC(CC(C3)C1)C2	?	–	–	–	–	–
Cc1cc(C(=O)Nc2sc3c(c2C#N)CCCC3)no1	11.2µM	–	28.2µM	–	–	–
COc1ccccc1/C=C/C=N/n1c(-c2n[nH]c3c2CCC3)n[nH]c1=S	8.9µM	·	·	·	·	·
O=C(c1cn(-c2ccccc2)nc1-c1cccs1)N1CCN(c2ccc(F)cc2)CC1	?	?	·	-109	·	–
CC1=C/C(=N\NC(=O)c2ccc(O)cc2)CC1	–	–	·	–	·	–
CCOc1cc(/C=C2\CCC/C(=C\c3cc(Cl)c(O)c(OCC)c3)C2=O)cc(Cl)c1O	2.51µM	–	15.8µM	–	–	–
CCN(CC)c1ccc(NC(=O)c2ccc(=O)[nH]c2)cc1S(=O)(=O)Nc1ccccc1OC	4µM	–	·	·	–	·
COc1ccccc1-c1nnc(SCC(=O)NC2CCCCC2)o1	–	?	–	–	–	–
COc1cc(C(C)=O)ccc1OCCN1CCC(Cc2ccccc2)CC1	?	·	·	·	–	·
CC(C)CC(=O)N1CCN(c2ccc([N+](=O)[O-])cc2Cl)CC1	31.6µM	?	–	–	–	·
Cc1ccc(-n2ncc(C(=O)NCc3ccco3)c2C2CCN(C(=O)OC(C)(C)C)CC2)c(C)c1	·	–	·	·	·	·
O=C(c1ccc(S(=O)(=O)c2ccc(F)cc2)c([N+](=O)[O-])c1)N1CCCCCC1	–	?	–	-119	–	–
CCCCn1nnc(NC(=S)NC(=O)c2ccc(-c3cccc(Cl)c3Cl)o2)n1	3.5µM	–	·	–	·	–
CC(=O)n1nc(-c2ccco2)nc1SCc1ccccc1	–	–	12.6µM	–	–	–
Cc1cccc(Cn2c(SCc3ccc(C(=O)NCc4ccccc4)cc3)nc3cccnc32)c1	·	–	·	·	·	·
COc1ccc(N(CC(=O)NCc2cccs2)S(=O)(=O)c2c(C)nn(C)c2C)cc1	?	–	–	–	–	–
CC(C)c1nn2c(=O)cc(COC(=O)c3ccc(NC(=O)CCc4ccccc4)cc3)nc2s1	·	–	·	·	·	·
CCCc1[nH]nc2c1C(c1cccnc1)C(C#N)=C(N)O2 (stereo not given)	14µM	–	–	–	–	–
COC(=O)c1cccc(NS(=O)(=O)c2ccc(OC)cc2)c1C	–	?	–	?	–	–
SMILES	ALDH1A1 inh	LMNA splice mod	HPGD inh	PNC assembly inh	Luc counter	IMPase cell inh
O=C(CCCCCNC(=O)c1ccccc1)N/N=C/c1ccc(O)cc1O	–	–	28µM	?	–	–
CCCN1CNC(=S)N(c2cc(C)ccc2C)C1	–	–	–	-100.0	–	–
Cn1c(=O)c([N+](=O)[O-])c(NCC(O)c2ccccc2)c2ccccc21 (stereo not given)	?	–	25µM	–	–	·
COc1cc2c(cc1NC(=O)c1cccnc1)CCCC2	28µM	–	–	–	–	–
O=C(CSc1ccc(-c2cccnc2)nn1)c1ccc([N+](=O)[O-])cc1	?	·	·	·	–	·
COc1ccccc1-c1n[nH]c(=S)n1Cc1ccco1	–	–	·	·	–	·
O=C(c1cnn(-c2nc3ccccc3s2)c1)c1ccccc1O	–	–	?	–	–	–
CC(=O)Nc1c(C)nn(-c2ccccc2)c1N1CCC(C(=O)Nc2ccc(F)cc2Cl)CC1	·	–	·	·	·	·
O=C1CCCC=C1[C@@H](O)CCOC(c1ccccc1)(c1ccccc1)c1ccccc1	–	·	–	·	–	·
COc1ccc(-c2ccc3c(N)c(C(=O)Nc4ccc(C)cc4C)sc3n2)cc1OC	·	·	·	·	·	–
Cc1cc(-n2c(C)cc(C(=O)CSc3nnnn3-c3ccc(Cl)cc3)c2C)no1	–	–	–	-100.0	–	–
Cc1ccc(-n2c(C(C)n3nc(C)c([N+](=O)[O-])c3C)n[nH]c2=S)cc1 (stereo not given)	–	–	–	–	–	–
c1ccncc1	–	·	–	·	·	·
COc1ccc(-c2noc(C3CC(=O)N(c4ccc5c(c4)OCCO5)C3)n2)c(OC)c1 (stereo not given)	·	–	·	·	·	·
O=Cc1cc([N+](=O)[O-])ccc1N1CCOCC1	?	–	–	–	–	·
COc1ccccc1C(=O)Nc1ccc2nc(SCC(=O)N(C)c3ccccc3)sc2c1	·	–	·	·	·	·
O=C(c1cnccn1)N1CCC2(CCCN(Cc3nccs3)C2)CC1	–	·	–	·	–	·
COc1cc(OC)cc(C(=O)NCC(=O)OCC(=O)Nc2ncc(Cl)cc2Cl)c1	25µM	–[9.22 µM]	·	·	–	·
CCCn1c(O)c(N=NC(=O)c2cccnc2)c2cc(Br)ccc21	1.12µM	·	·	·	·	·
CCC1(O)CC2CN(CCc3c([nH]c4ccccc34)[C@@](C(=O)OC)(c3cc4c(cc3OC)N(C)C3[C@]45CCN4CC=C[C@@](CC)([C@@H](OC(C)=O)[C@]3(O)C(=O)OC)[C@H]45)C2)C1 (stereo not given in full)	–	?	–	·	–	·
O=C(CSc1nc2ccccc2nc1Cc1ccc(Cl)cc1)NCCc1ccccc1	·	–	·	·	·	·
Cc1csc2nc(-c3cccc(NC(=O)c4c(F)cccc4F)c3)cn12	·	–	·	·	·	·
CC1=NN(c2nc3ccccc3[nH]2)C(=O)/C1=C/N(C)C	–	?	·	·	1.6µM	·
Cc1nc2ccn(Cc3ccccc3)c(=O)c2cc1C(=O)Nc1ccc(F)cc1Cl	·	–	·	·	·	·
O=C(COC(=O)c1ccc(Br)o1)Nc1ncc(Cl)cc1Cl	19µM	–	·	·	–	·
SMILES	ALDH1A1 inh	LMNA splice mod	HPGD inh	PNC assembly inh	Luc counter	IMPase cell inh
O=C(CSc1nc2ccccc2n1Cc1ccc(F)cc1)N1CCN(c2ccc(F)cc2)CC1	·	–	·	·	·	·
CCCCC1=CC2=C(OC(C)=O)C(=O)C(C)(OC(=O)C3CCCC3)C(=O)C2=CO1 (stereo not given)	–	·	–	·	–	·
O=C(CSc1nc(-c2ccc(F)cc2)[nH]c1-c1ccccc1)NCC1CCCO1 (stereo not given)	·	·	·	·	·	–
COc1ccc(NC(=O)CSc2nnc(CNC(=O)c3ccco3)n2-c2ccccc2OC)cc1	?	–	–	–	–	–
COc1ccccc1N1CCN(C(=O)c2cc3c(=O)n(Cc4cccnc4)ccc3nc2C)CC1	·	–	·	·	·	·
O=C(O)c1cc(-c2ccc(/C=N/N3C(=O)C4C5C=CC(C6CC56)C4C3=O)o2)ccc1Cl (stereo not given)	12.6µM	·	·	·	–	·
O=C(NCC1CCCO1)c1sc2cc(Cl)ccc2c1Cl (stereo not given)	?	?	14µM	?	–	–
O=[N+]([O-])c1cccc(C(=S)N2CCN(c3ccccc3)CC2)c1	16µM	?	22µM	–	–	·
CC(C)c1nc(SCC(=O)N2CCN(c3ccccc3)CC2)c2c(=O)n(C)c(=O)n(C)c2n1	–	–	–	?	–	–
Cc1cc(C)n(C(=O)CNc2ccc(C)c(C)c2)n1	25µM	?	–	?	–	?
